Here are results for 40 sequences from the supplement of paper PMC6555819.

In one assay the test system is PPARg:RXRa IVT, anti-PPARg (NR concentration 270 nM, RXRa partner concentration 90 nM). The assay can be described thus: PBM binding z-score (relative to random genomic background probes); higher = stronger binding; sequences stand for … in GC…GCGATTGACAGCGTAGAATGAAGG
A digest of the protocol: (§1)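 Random background probes are the reference for binding z-scores. These scores derive from regression-normalized fluorescence on custom Agilent 4×180K protein-binding microarrays incubated 1 h with ligand-free nuclear receptor dimers. Binding was detected with antibodies against each partner (one per run).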
CAAACTAGGTCGAAGGTCAAAGTCGAGCCAACCA showed a PBM binding z-score of 7.65.

Sequence GCGACTGGGGCATCAGCAGGTTACTATAACTTAA had a PBM binding z-score of 3.05.

Consider CGAACGAGGCCATGAGTTGATAGCAAATGCCGAT, for which the PBM binding z-score was 0.713.

In turn, ATCGAAATGTCGACGAGGTGAGTATACACCGTTT registered a PBM binding z-score of 0.676.

On to CCTACTGCGCCAAAAAGGTCATTGATGCCGATAA, for which the PBM binding z-score stood at 1.48.

Consider TAGCCTAGGTCATGCGAGCCAGTATAGTGTCGGC, for which the PBM binding z-score was determined as 2.77.

CCTATTTGGTCAAGGTCACACACGCTATAGGTAC registered a PBM binding z-score of 3.67.

Take GGAAAGAGGGCAAGTTGATAGCAGAGTTTGATGG: the PBM binding z-score was found to be 2.18.

In turn, ATACGTAGGTTAGCTGGGGTCATTCAGACTAGGC showed a PBM binding z-score of 1.51.

As to GGAACGAGGGCAAGTTTATAGCAGAGTTTGATGG, the PBM binding z-score was found to be 2.81.

TAGCCTAGGTCAGATCGGGCCAGTTTACGCTATA registered a PBM binding z-score of 1.12.

The sequence CCTTACGGCTCACGAGGTTATAGCACGACGAGCG returned a PBM binding z-score of -0.209.

Regarding GCTTTTAGATCAAGGTTAAGAAAGACTAAGCTAA, the PBM binding z-score was determined as 0.787.

For the sequence CGTCCAAGGTTAAAGGTCAGTGAAGAGATGACGG, the PBM binding z-score stood at 4.19.

Sequence AGAATGAGGTTGTACGTAGATCAGGGAAGAAAGT showed a PBM binding z-score of 0.566.

Turning to CCTAGCAGTCCAATCTGGGTCACTCAAGGCTTGA, the PBM binding z-score was found to be 4.58.

AGAACGAGGGCACGCTGAGTCGATAGCAGAGTAG: the PBM binding z-score was found to be 3.81.

AGAATGAGGTTATACGTATATCAGGGAAGAAAGT returned a PBM binding z-score of 2.25.

The sequence TCTAGTTGGTCAATGGTCACACACTCGAAATGCG displayed a PBM binding z-score of 2.54.

Sequence GGAACGAGGGCAAAGTAGATAGCATCTGTCGACG came in with a PBM binding z-score of 3.19.

In turn, AATACAGGGTCACTAGGACAGAGTAGGTACGAAT registered a PBM binding z-score of 5.7.

In turn, GTATCAAGGTGAATAGGTCGTTGATGAGTAGGCG returned a PBM binding z-score of 4.02.

The sequence AGAATGTGGTTATACGTAGATCAGGGAAGAAAGT had a PBM binding z-score of 0.38.

Regarding GCTCGGAGGACAAGGTCAGAGCTTTGTCCGTAGA, the PBM binding z-score stood at 0.861.

Turning to CGTCAAAGTTCAACTAAGGTAGCGTAAAGCACGC, the PBM binding z-score came to 1.51.

On to CCTTACGGGTCAAGCTTATAGCACGGGTGGTACG, for which the PBM binding z-score came to 3.48.

Take TTACCAAGGTGAGCTGAGGTCGTTGACCCAACTC: the PBM binding z-score stood at 2.03.

Sequence ATCTCGAGGTAAAGATAGTTCAGTGAATGCAAAT gave a PBM binding z-score of 0.54.

Sequence GCGACTGGGGCAAAGCAGGTTACCATAAGGTTGG returned a PBM binding z-score of 3.61.

As for CCCTACGGGTCAAGGTTATAGCACGGGTGGTACG, the PBM binding z-score stood at 2.06.

As to TCATTTAGGTAATACAGGTGAAAGTCGGCATCTA, the PBM binding z-score turned out to be 3.29.

For the sequence CCTCGGAGGAGAACAGGAGGTCAGAGCTGCCAGA, the PBM binding z-score was 0.248.

Consider CCTGCTAGGTCATCGTCAGCTAATCTACAGTATG, for which the PBM binding z-score worked out at 3.59.

As to CGTCCATGGTCAATGCTAGGTCAGTGAAAGCATT, the PBM binding z-score was 0.623.

With AGAACGAGGGCCCGCTGAGTTGATAGCAGAGTAG, the PBM binding z-score was -0.481.

Sequence CCGCGGAGGACAGAAGGTCAGAGCTGTCCGCTTT returned a PBM binding z-score of 0.1.

TCTTGTAGATCAAGCAGGTTATGAAAGCCTGAGT showed a PBM binding z-score of 0.311.

The sequence ACTAGCAAGCCAAGGGTCACTCAAGATTAGTCCG registered a PBM binding z-score of 1.46.

CTACCAAGGTGAACAAGGTCGCTGATTACTATTC had a PBM binding z-score of 2.81.

Consider TCGAGTAGGTTACCAATGGGGTATTCAGCTTTCT, for which the PBM binding z-score is 2.46.

The next assay relates to PPARg DBDmut:RXRa IVT, anti-PPARg (DBD mutation: PPARg1 K132A/R137A, NR concentration 270 nM, RXRa partner concentration 90 nM). Described as above. The method in brief:
as §1
For the sequence CAAACTAGGTCGAAGGTCAAAGTCGAGCCAACCA, the PBM binding z-score was 2.75.

With GCGACTGGGGCATCAGCAGGTTACTATAACTTAA, the PBM binding z-score is -0.371.

CGAACGAGGCCATGAGTTGATAGCAAATGCCGAT showed a PBM binding z-score of -0.17.

Turning to ATCGAAATGTCGACGAGGTGAGTATACACCGTTT, the PBM binding z-score worked out at 0.668.

In turn, CCTACTGCGCCAAAAAGGTCATTGATGCCGATAA displayed a PBM binding z-score of 0.19.

With TAGCCTAGGTCATGCGAGCCAGTATAGTGTCGGC, the PBM binding z-score was determined as 0.571.

In turn, CCTATTTGGTCAAGGTCACACACGCTATAGGTAC showed a PBM binding z-score of 1.27.

Sequence GGAAAGAGGGCAAGTTGATAGCAGAGTTTGATGG came in with a PBM binding z-score of 0.748.

ATACGTAGGTTAGCTGGGGTCATTCAGACTAGGC came in with a PBM binding z-score of 0.0785.

The sequence GGAACGAGGGCAAGTTTATAGCAGAGTTTGATGG came in with a PBM binding z-score of 0.157.

In turn, TAGCCTAGGTCAGATCGGGCCAGTTTACGCTATA had a PBM binding z-score of -0.332.

CCTTACGGCTCACGAGGTTATAGCACGACGAGCG had a PBM binding z-score of -0.288.

For GCTTTTAGATCAAGGTTAAGAAAGACTAAGCTAA, the PBM binding z-score worked out at 0.785.

Sequence CGTCCAAGGTTAAAGGTCAGTGAAGAGATGACGG showed a PBM binding z-score of 0.18.

With AGAATGAGGTTGTACGTAGATCAGGGAAGAAAGT, the PBM binding z-score came out at 0.8.

Turning to CCTAGCAGTCCAATCTGGGTCACTCAAGGCTTGA, the PBM binding z-score is -0.524.

AGAACGAGGGCACGCTGAGTCGATAGCAGAGTAG returned a PBM binding z-score of 0.34.

Sequence AGAATGAGGTTATACGTATATCAGGGAAGAAAGT showed a PBM binding z-score of 1.21.

For TCTAGTTGGTCAATGGTCACACACTCGAAATGCG, the PBM binding z-score is 0.677.

Consider GGAACGAGGGCAAAGTAGATAGCATCTGTCGACG, for which the PBM binding z-score is -0.596.

Take AATACAGGGTCACTAGGACAGAGTAGGTACGAAT: the PBM binding z-score is 2.64.

In the case of GTATCAAGGTGAATAGGTCGTTGATGAGTAGGCG, the PBM binding z-score was found to be 1.21.

AGAATGTGGTTATACGTAGATCAGGGAAGAAAGT came in with a PBM binding z-score of 1.04.

Take GCTCGGAGGACAAGGTCAGAGCTTTGTCCGTAGA: the PBM binding z-score was -1.56.

As to CGTCAAAGTTCAACTAAGGTAGCGTAAAGCACGC, the PBM binding z-score is -0.0827.

Regarding CCTTACGGGTCAAGCTTATAGCACGGGTGGTACG, the PBM binding z-score is 0.116.

On to TTACCAAGGTGAGCTGAGGTCGTTGACCCAACTC, for which the PBM binding z-score amounted to 0.277.

For the sequence ATCTCGAGGTAAAGATAGTTCAGTGAATGCAAAT, the PBM binding z-score is 0.0992.

With GCGACTGGGGCAAAGCAGGTTACCATAAGGTTGG, the PBM binding z-score is -0.534.

For the sequence CCCTACGGGTCAAGGTTATAGCACGGGTGGTACG, the PBM binding z-score is -0.206.

TCATTTAGGTAATACAGGTGAAAGTCGGCATCTA registered a PBM binding z-score of 1.53.

As for CCTCGGAGGAGAACAGGAGGTCAGAGCTGCCAGA, the PBM binding z-score is -1.26.

CCTGCTAGGTCATCGTCAGCTAATCTACAGTATG registered a PBM binding z-score of -0.277.

The sequence CGTCCATGGTCAATGCTAGGTCAGTGAAAGCATT displayed a PBM binding z-score of -0.309.

On to AGAACGAGGGCCCGCTGAGTTGATAGCAGAGTAG, for which the PBM binding z-score is -0.976.

CCGCGGAGGACAGAAGGTCAGAGCTGTCCGCTTT had a PBM binding z-score of -1.81.

For the sequence TCTTGTAGATCAAGCAGGTTATGAAAGCCTGAGT, the PBM binding z-score stood at 0.244.

ACTAGCAAGCCAAGGGTCACTCAAGATTAGTCCG had a PBM binding z-score of -0.235.

CTACCAAGGTGAACAAGGTCGCTGATTACTATTC showed a PBM binding z-score of 0.217.

TCGAGTAGGTTACCAATGGGGTATTCAGCTTTCT had a PBM binding z-score of -0.47.
